PubChem BioAssay (NCI)
This is part of a sample that, as a whole, favours compounds with a hit. Of some 83,000 tested, about 20% had one in any assay.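 Growth was measured after 48 h exposure to one concentration of compound in 96-well plates. Values under 10 count as active.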 Unmarked numbers belong to inactive results. Active and inactive are the calls of the source.

Assays:
Test in all cases: NCI-60 one-dose screen, 48 h (100 = growth as untreated, 0 = no growth, -100 = all killed)
Settings in all cases: 10 µM
[1] = system: DU-145 prostate
[2] = system: K-562 leukemia
[3] = system: MALME-3M melanoma
[4] = system: MDA-MB-231 breast
[5] = system: RXF 393 renal
[6] = system: SF-268 CNS
[7] = system: SF-295 CNS
[8] = system: SF-539 CNS
[9] = system: M14 melanoma
[10] = system: HCT-15 colon
[11] = system: HT29 colon
[12] = system: SNB-75 CNS
[13] = system: SNB-19 CNS
[14] = system: U251 CNS
[15] = system: SK-MEL-5 melanoma
[16] = system: UACC-62 melanoma
[17] = system: LOX IMVI melanoma
[18] = system: SK-MEL-28 melanoma
[19] = system: PC-3 prostate
[20] = system: UACC-257 melanoma

Row | Compound | growth [1] | growth [2] | growth [3] | growth [4] | growth [5] | growth [6] | growth [7] | growth [8] | growth [9] | growth [10] | growth [11] | growth [12] | growth [13] | growth [14] | growth [15] | growth [16] | growth [17] | growth [18] | growth [19] | growth [20]
1 | CCOC(=O)CSc1nc(-c2cc(OC)ccc2OC)cc(-c2ccc(OC)cc2)c1C#N | 75.2% | 106% | 98.8% | 83.9% | 70.3% | 73.9% | 70.3% | 64.6% | 76.9% | 69.1% | 64.2% | 97.5% | 94.2% | 86.7% | 80% | 71% | 85.5% | 84.8% |  | 
2 | Clc1nc2ccccc2cc1Cn1nnc(Cc2ccccc2)n1 | 75.2% | 55.2% | 65.6% | 53.1% | 83.9% | 65.7% | 47.6% | 81.2% | 73.6% | 65% | 71.5% | 55.4% | 89.9% | 76.3% | 0.724% (active) | 51.7% | 53.6% | 84.7% |  | 
3 | Cc1ccc(-c2c3c(N)nc(-c4cccnc4)nc3nc3c2c(C)nn3-c2ccccc2)cc1 | 98.1% | 86.7% | 91.9% | 75.9% | 79% | 80.7% | 96.1% | 45.8% | 97.3% | 84.4% | 77.3% | -0.959% (active) | 99.1% |  | 76.1% | 82.2% | 80.9% | 68.2% | 69.3% | 
4 | CCOC(=O)c1sc2ncnc(Nc3ccc4c(cnn4C(=O)Nc4ccc(C)c(Cl)c4)c3)c2c1C | 102% | 102% | 91.1% | 96.5% | 99.3% | 103% | 102% | 104% | 103% | 95.3% | 90% | 110% | 103% | 99.3% | 102% | 99.6% | 96% | 111% |  | 
5 | Nc1ccc(-c2cccs2)cc1NC(=O)c1ccc(CCCC(=O)Nc2ccc(C3CC3N)cc2)cc1 (centres undefined) | 84.6% | -30.7% (active) | 75.1% | 47.1% | 77% | 104% | 84% | 77% | 70.8% | 87.2% | 64.8% | 111% | 90.8% | 7.02% (active) | 20% | 45.5% | 19% | 83.1% |  | 
6 | COc1ccc2nc3cc(Cl)ccc3c(N)c2c1 | -96.8% (active) | -60.6% (active) | -71.8% (active) | -94.1% (active) | -98.1% (active) | -85.7% (active) |  | -90.3% (active) | -95.6% (active) | -65% (active) | -67.3% (active) | -99.3% (active) | 4.71% (active) | -74.3% (active) | -95.6% (active) | -96.4% (active) | -94.7% (active) | -98.4% (active) | -73% (active) | -81.2% (active)
7 | O=C1c2ccccc2-c2c1c1cccnc1c(=O)n2C[C@H](O)CO | 80.9% | 76.6% | 66.8% | 75.7% | 91% | 75.3% | 50.3% | 52% | 75.4% | 62.8% | 57.7% | 63.9% | 59.2% | 46.8% |  | 51% | 36.3% | 87.9% |  | 
8 | Cc1ccc(-n2c(C)nn3c(=O)c4c5c(sc4nc23)CN(C)CC5)cc1 | 99.8% | 100% | 93.7% | 96.3% | 105% | 94.1% | 98.1% | 101% | 95.8% | 101% | 86.6% | 93.4% | 105% | 101% | 106% | 101% | 95.1% | 106% |  | 
9 | Nc1nc(-c2cccnc2)nc2c1sc(=S)n2-c1ccccc1 | 103% | 106% | 112% | 65.2% | 100% | 96% | 111% | 103% | 106% | 104% | 94.6% | 94.9% | 95% | 88.2% | 98.6% | 101% | 93.7% | 116% |  | 
10 | COc1cc2c3c(n(C4CCNCC4)c(=O)c2cc1OC)-c1cc2c(cc1C3=O)OCO2 | -92.8% (active) | -48.8% (active) | -68.4% (active) | -69.1% (active) | -56.4% (active) | -60% (active) | -70.7% (active) | -65.8% (active) | -76.1% (active) | -73.8% (active) | -58.3% (active) | -61.7% (active) | -54.8% (active) | -64.3% (active) | -89.3% (active) |  | -73.1% (active) | -5.66% (active) |  | 
11 | C[C@]12CC[C@@H]3c4ccc(OS(=O)(=O)O)cc4CC[C@H]3[C@@H]1CC[C@@H]2NS(=O)(=O)c1ccc(-c2ccccc2)cc1 | 75.3% | 26.8% | 60.8% | 84.3% | 53.1% | 69.8% |  | 90.1% | 62.8% | 52.6% | 50% | 75.6% | 89.6% |  | 67.4% | 79.1% |  | 95.8% | 41% | 77.2%
12 | CN1CCc2c(sc3nc4n(-c5ccc(Cl)cc5)cnn4c(=O)c23)C1 | 110% | 106% | 97% | 98.7% | 122% | 95.6% | 102% | 106% | 96.8% | 104% | 91.1% | 94.2% | 107% | 104% | 109% | 102% | 97.6% | 116% |  | 
13 | COc1ccc(C(=O)CSc2nc(-c3cc(OC)ccc3OC)cc(-c3ccc(OC)cc3)c2C#N)cc1 | 108% | 102% | 110% | 102% | 107% | 90% | 100% | 86.5% | 93.9% | 92.1% | 92.2% | 90.1% | 99.9% | 104% | 99.1% |  | 91.4% | 101% |  | 
14 | CN1CCc2c(sc3nc4n(-c5ccc(Cl)cc5)c(=O)[nH]n4c(=O)c23)C1 | 103% | 107% | 98.5% | 120% | 118% | 106% | 104% | 99.8% | 99.3% | 103% | 86.4% | 95.2% | 109% | 98.7% | 110% |  | 92.5% | 111% |  | 
15 | Cn1c2ccccc2c2c3[nH][nH]c(=O)c3c3c4ccccc4[nH]c3c21 | 10.5% | 32.3% | 92.3% | 19.8% | -36.7% (active) | 25% | 81.3% | -20.8% (active) | 17.4% | 19.7% | 43.3% | 37.2% | 32.5% | 22.7% | -18.1% (active) | -5.51% (active) | -30.3% (active) | 29.3% |  | 
16 | CC(C)(C)c1ccc(S(=O)(=O)N[C@H]2CC[C@H]3[C@@H]4CCc5cc(O)c([N+](=O)[O-])cc5[C@H]4CC[C@]23C)cc1 | 67.4% | 70.1% | 67.1% | 35.7% | 42.5% | 72.6% |  | 81.5% | 78.5% | 87.9% | 70% | 5.54% (active) |  |  | 83.5% | 84.2% |  | 77% | 47.4% | 77.7%
17 | Fc1ccc2[nH]cc(-c3nc(-c4ccsc4)cs3)c2c1 | 108% | 106% | 93% | 79.5% | 100% | 99.8% | 89.8% | 94% | 93.7% | 91.4% | 100% | 92.2% | 109% | 93.7% | 89.2% |  | 86.7% | 108% |  | 
